Rows were chosen to be rich in hits. Some 18% of all compounds tested hit in one or more screens of this group.
CtBP-E1A blk: qHTS Assay for Inhibitors of the CtBP/E1A Interaction; CtBP / adenovirus E1A interaction (AlphaScreen); AlphaScreen GST-E1A/His-CtBP binding, 1536-well; active compounds read low; activity change, % (test concentration not listed); hit rate 0.49% among 340,000; AID 651724, 2012; in the data active means activity change below about -65%; inconclusive means mostly about -30% to -63%
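In 5 uL wells, 23 nL compound meets equimolar GST-E1A and His-CtBP (5X stock 125 nM each) for 2 h, 37 °C. Beads (5X, 50 ug/mL) then 1 h, 37 °C, dark.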
DT40 TDP1 CPT: qHTS for Inhibitors of human tyrosyl-DNA phosphodiesterase 1 (TDP1): qHTS in cells in presence of CPT. chicken DT40 Tdp1-/-;hTDP1 cells + 20 nM CPT, ATP luminescence, 48 h. hit rate 12% among 420,000. Potency, µM (series often up to 46.2 µM), inactives show top-dose activity change, negative = growth inhibition, actives largely listed as inhibitors; further: potency means the concentration at half of the fitted maximal effect; nearly all actives have a fitted effect of over 55% in size
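Cell growth measured by CellTiter-Glo luminescence after a minimum 48 h, 37 C compound exposure with 20 nM CPT in Tdp1-knockout DT40 cells stably expressing hTDP1, seeded 400/well; qHTS titration format.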
TDP1 cell noCPT: qHTS for Inhibitors of human tyrosyl-DNA phosphodiesterase 1 (TDP1): qHTS in cells in absence of CPT; hit rate 15% among 420,000; Potency, µM (highest dose often 46.2 µM), inactives show at the highest dose activity change, negative = growth inhibition, actives largely listed as inhibitors; DT40 Tdp1-/- hTDP1 cells, no CPT, ATP luminescence, 48 h; further: potency means the concentration at half of the fitted maximal effect; nearly all actives have a fitted effect of over 55% in size
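Chicken DT40 Tdp1-/- cells complemented with human TDP1, screened without camptothecin (DMSO vehicle only), 400 cells/well. Compounds pin-transferred, cells incubated at 37 °C for at least 48 hr. Growth read as ATP-dependent luminescence (CellTiter-Glo, 30 min at RT).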
IL1B secr inh: qHTS for Inhibitors of Inflammasome Signaling: IL-1-beta AlphaLISA Primary Screen; THP-1 LPS/ATP IL-1B secretion, AlphaLISA, 16 h; active compounds read low; activity change, % at 57.5 µM; hit rate 4.7% among 360,000; in the data active means activity change below about -50%; inconclusive means mostly about -30% to -49%
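Secreted IL-1B measured by AlphaLISA bead assay after 16 h compound exposure of THP-1 cells; compounds (final up to 57.5 uM) added 1 h before LPS (250 ng/mL) and ATP (1.25 mM) stimulation; lower signal means less secretion.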
Six1-Eya2 blk: qHTS Assay for Inhibitors of the Six1/Eya2 Interaction. Homeobox protein SIX1 (Homo sapiens) + Protein phosphatase EYA2 (Homo sapiens), …. AlphaScreen GST-Six1/His-Eya2 binding, biochemical; active compounds read low. activity change, % (no concentration beside the values). hit rate 0.56% among 360,000; in the data active means activity change below about -65%; inconclusive means mostly about -30% to -63%
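Six1/Eya2 binding was read as AlphaScreen signal after compounds were pinned into GST-Six1 plus His-tagged Eya2 (5X stock 250/500 nM) in pH 8.0 Tris/NaCl/TCEP buffer, beads added, then incubated 1 h, 37 C, dark.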
TDP1 inh: qHTS Assay for Inhibitors of Tyrosyl-DNA Phosphodiesterase (TDP1); Potency, µM (series often up to 130 µM), without a hit: top-dose activity change, negative = inhibition, usual class: inhibitors; recombinant TDP1, AlphaScreen DNA substrate cleavage; Tyrosyl-DNA phosphodiesterase 1 (Homo sapiens), Q9NUW8; AID 485290, 2010; hit rate 0.28% among 350,000; further: potency means the concentration at half of the fitted maximal effect; nearly all actives have a fitted effect of over 40% in size
Target sequence (Q9NUW8 whole entry, looked up): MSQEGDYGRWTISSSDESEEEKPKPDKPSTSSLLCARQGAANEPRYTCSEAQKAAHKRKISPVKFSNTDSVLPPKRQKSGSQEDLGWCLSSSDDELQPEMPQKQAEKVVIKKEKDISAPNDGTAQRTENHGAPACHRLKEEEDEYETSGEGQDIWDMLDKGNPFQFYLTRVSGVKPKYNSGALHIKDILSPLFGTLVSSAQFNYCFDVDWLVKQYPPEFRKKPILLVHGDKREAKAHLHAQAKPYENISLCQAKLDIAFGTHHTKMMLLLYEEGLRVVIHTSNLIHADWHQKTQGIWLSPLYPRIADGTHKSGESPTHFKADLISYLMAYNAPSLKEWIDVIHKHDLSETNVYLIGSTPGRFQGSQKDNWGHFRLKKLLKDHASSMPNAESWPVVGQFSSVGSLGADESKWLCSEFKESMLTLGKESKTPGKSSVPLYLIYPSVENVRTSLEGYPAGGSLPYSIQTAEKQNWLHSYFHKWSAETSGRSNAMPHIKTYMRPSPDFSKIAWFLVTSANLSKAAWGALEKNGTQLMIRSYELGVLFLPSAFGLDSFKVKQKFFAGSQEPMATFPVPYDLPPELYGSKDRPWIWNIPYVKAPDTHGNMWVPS
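Tdp1 1 nM final; 15 min RT w/ cpd; substrate 15 nM, 5 min; beads 10 ug/ml, 10 min; AlphaScreen read. Neg ctrl: no enzyme.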
An asterisk follows results filed as active; ? = inconclusive; · = no result shown; [ ] = remark or other dose. Unless noted, the call rests on the fitted dose curve; in most records, active means well fitted curve in the direction sought with a large enough effect; inconclusive means small, poorly fitted or top-dose-only effect, or another doubt; inactive means no such curve, though single readings can be large; an effect the other way counts as inactive or inconclusive. On the % scale 0 is the no-effect control and ±100 the full control effect.

SMILES | CtBP-E1A blk | DT40 TDP1 CPT | TDP1 cell noCPT | IL1B secr inh | Six1-Eya2 blk | TDP1 inh
CC(=O)NC(Nc1nc2c(s1)CCCC2)(C(F)(F)F)C(F)(F)F | 7.5 | -2.8% | 1.9% | 5.6 | 4.6 | 2.5%
CC1(C(=O)NCc2cccc(C(F)(F)F)c2)CCN1Cc1ccc(-c2ccccc2)o1 (configuration not stated) | 11.5 | ? | ? | -18.9 | -2.7 | ·
Cc1ccc(N(Cc2cccs2)C(=O)C(C)Oc2ccc(Cl)c(C)c2)cc1 (configuration not stated) | · | 11.6µM* | 9.2µM* | · | · | ?
COc1ccc(NC(=O)NC[C@@H]2CC[C@@H](Cc3ccc(-c4ccccc4)cc3)O2)cc1 | -0.4 | ? | ? | -0.5 | -0.7 | 0.9%[56.1 µM]
CC1(Cc2ccc(F)cc2)C(=O)Nc2ccc(S(=O)(=O)NC3CCCCC3)cc21 (configuration not stated) | 1.7 | ? | ? | 0.0 | 3.2 | ·
c1ccc2[nH]c3cc4ncnc4cc3nc2c1 | -72.9* | ? | 18.4µM* | -57.3* | ? | 3.8%
Cc1ccc(Cc2c(C3CCCCC3)nc3ccc(Br)cn23)cc1 | 0.2 | ? | 20.6µM* | 8.0 | 2.3 | ·
Cc1ccc(S(=O)(=O)N(C)c2ccc3sc(C)nc3c2)cc1 | 3.6 | ? | 23.1µM* | 27.4 | 3.9 | 3.6%
COc1ccc(C(=O)Sc2ccc(Cl)cc2)cc1OC | 2.8 | 8.2µM* | 11.6µM* | -83.6* | 2.3 | 1.0%
Cc1cccc(COc2ccccc2C(=O)N(C)CC(=O)Nc2cccc(F)c2)c1 | 3.1 | ? | ? | -26.5 | -5.0 | 0.8%
COc1ccc(C2Nc3ccccc3C(=O)N2Cc2ccccc2OC)cc1COc1ccc(NC(C)=O)cc1 (configuration not stated) | · | · | · | · | · | -4.7%
Cc1ccc(S(=O)(=O)N2CCN(c3nc(-c4ccccc4)nc4ccccc34)CC2)cc1 | · | 6.8% | -16.2% | · | · | 0.4%
COc1cc(-c2nc(C(=O)NCC3CCCO3)cc3c2[nH]c2ccccc23)cc(OC)c1OC (configuration not stated) | -10.3 | 5.8µM* | 7.31µM* | -18.1 | -7.7 | ·
CSc1ccc(/C=N/N2CCN(Cc3ccc(Cl)cc3)CC2)cc1 | -15.4 | ? | -25.4% | -26.7 | -13.7 | 9.2%
C(=C\c1ccccc1)/CN1CCN(C(c2nnnn2C2CCCC2)C2CC2)CC1 (configuration not stated) | -10.3 | 18.4µM* | 13µM* | 11.4 | -12.0 | ·
C=C1CCC[C@]2(C)C[C@H]3OC(=O)C(CN(Cc4ccc(OC)c(OC)c4)CC(C)O)[C@H]3CC12 (some centres not stated) | · | ? | 18.4µM* | -97.8* | -0.7 | ·
CCCC(=O)NC(c1ccc(OC)cc1)c1c(O)ccc2ccccc12 (configuration not stated) | -2.3 | ? | 23.1µM* | -58.2* | 23.3 | ·
O=C(O)CSc1ncnc2sc(-c3ccccc3)cc12 | 0.0 | -1.9% | -4.4% | -4.0 | -7.1 | 0.0%
C[C@]12CC[C@H]3c4ccc(O)cc4CC[C@@H]3[C@H]1CC[C@@H]2OC(=O)CCC1CCCC1 | · | · | · | · | · | 4.3%
O=C(Nc1cccc(C(=O)O)c1)Nc1ccccc1Cl | 0.8 | -7.9% | 1.6% | 12.2 | 3.4 | -3.7%
O=C(c1ccccc1)c1ccc2nc(N3CCN(c4ccccc4)CC3)c3nncn3c2c1 | · | 4.61µM* | 6.51µM* | · | · | 5.0%
COc1cccc(Nc2nc3c(S(=O)(=O)c4cc(C)ccc4C)nnn3c3ccsc23)c1 | · | -24.5% | ? | · | · | -5.1%
CCCc1cc(=O)oc2cc(OCc3cc(OC)c(OC)c(OC)c3)c(Cl)cc12 | -6.8 | ? | ? | 9.0 | 3.2 | 2.1%
O=C(O)CC(Cc1ccc(Cl)cc1)C(=O)Nc1ccccc1 (configuration not stated) | · | 7.1% | 10.7% | 13.1 | 4.7 | ·
COc1ccc(C)cc1Nc1c2c(nc3nc(-c4cccs4)nn13)CCCC2 | · | 5.9% | -24.9% | · | · | 5.3%
SMILES | CtBP-E1A blk | DT40 TDP1 CPT | TDP1 cell noCPT | IL1B secr inh | Six1-Eya2 blk | TDP1 inh
Cc1ccc(NC(=O)CCc2nc3cccnc3n2-c2ccccc2)cc1Cl | · | 16.4µM* | 16.4µM* | · | · | 6.4%
CCc1cc(Cn2nc(-c3ccccc3)cc2C(=O)NCc2cccs2)on1 | 0.0 | 16.4µM* | ? | -72.6* | 20.5 | -3.9%
CCCn1c(=O)c2ccccc2n2c(SCCOc3ccc(OC)cc3)nnc12 | -2.5 | ? | ? | -4.3 | -6.9 | -2.1%
O=C(NCc1ccccn1)C(=O)NCC1OCCN1S(=O)(=O)c1ccc(Br)cc1 (configuration not stated) | 10.6 | -7.1% | -12.0% | 6.7 | -1.2 | 3.0%
C=CCOc1ccc(/C=C2\SC(=Nc3cccnc3)NC2=O)cc1 | -5.3 | 10.9% | ? | 21.8 | -6.8 | 7.1%
CC1(C(=O)NCc2cccc(C(F)(F)F)c2)CCN1Cc1cc2ccccc2o1 (configuration not stated) | 3.6 | 25.9µM* | 18.4µM* | ? | -1.6 | ·
CC1CCC(C(=O)c2c(O)c3ccccc3oc2=O)CC1 (configuration not stated) | -6.7 | 18.4µM* | 18.4µM* | -94.4* | -12.5 | 3.0%
CC(Nc1nc(N2CCNCC2)nc2ccccc12)c1ccccc1 (configuration not stated) | -1.2 | 4.11µM* | 5.17µM* | -103.7* | -3.8 | 5.1%
CC(C)C(=O)NNC(=O)c1ccccn1 | 7.9 | ? | ? | 0.0 | ? | -7.9%
COCCNc1nc2c(c(=O)n(C)c(=O)n2C)n1Cc1c(F)cccc1Cl | · | 1.84µM* | 2.59µM* | · | · | ·
Cc1nc2ccc(CN(C)c3ccc(C(=O)N[C@@H](CCC(=O)O)C(=O)O)s3)cc2c(=O)[nH]1 | · | 0.0084µM* | 0.0042µM* | · | · | ·
CC1=C(C(=O)OC2CCCCC2)C(c2cccnc2)n2nnnc2N1 (configuration not stated) | -12.9 | 8.2µM* | 11.6µM* | -10.5 | -6.5 | -5.1%
CC(C)C(=O)Nc1ccc(NC(=O)c2ccc([N+](=O)[O-])cc2Cl)cc1 | 1.0 | ? | 18.4µM* | 16.7 | 0.4 | 4.5%
O=C(CNC(=O)c1ccc(S(=O)(=O)N2CCCC2)cc1)N/N=C/c1ccc(Cl)cc1 | 8.0 | ? | ? | -12.9 | -12.8 | -2.8%
CCC(OC(=O)C1=Cc2ccccc2OC1)C(=O)NCc1ccco1 (configuration not stated) | · | -28.1% | 25.9µM* | 2.3 | 5.6 | 5.1%
OC1(c2cccnc2)CCN(Cc2ccc3c(c2)CN(Cc2cc4ccccc4s2)CCO3)CC1 | · | -1.7%[9.04 µM] | 16.4µM* | · | · | ·
COc1cc(NC(=O)CCS(=O)(=O)c2nc(-c3cccs3)cc(C(F)(F)F)n2)cc(OC)c1OC | · | 4.11µM* | 6.51µM* | · | · | ?
